Measurements published in PubChem BioAssay (Tox21).
Inconclusive results are not listed. The source made the active and inactive calls. Unless noted, calls come from the whole dose curve; as a rule, active = well fitted curve in the direction sought with a large enough effect in the repeat runs; inconclusive = weak or mixed curves; inactive = no such curve, though single readings can be large; an effect the other way counts as inactive or inconclusive.

Columns and labels:
[1] = qHTS assay to identify small molecule agonists of the hypoxia (HIF-1) signaling pathway - cell viability counter screen (AID 1224844; calls by dose curve; note: nearly all actives have a fitted effect of over 50% in size; note: potency is the fitted concentration of half-maximal effect)
Method in brief: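 Cytotoxicity measured by CellTiter-Glo ATP luminescence in the wells also read for beta-lactamase signal. Cells were HRE-bla ME-180 (2,000/well, 0.5% dialyzed FBS), exposed to compounds for 17 h at 37C.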

[2] = qHTS assay to identify small molecule agonists of H2AX (AID 1224845; active = well fitted activation curve with a large enough effect in the signal ratio in the repeat runs, not every such curve was filed as active; the % refers to the signal ratio; note: potency is the fitted concentration of half-maximal effect)
Method in brief: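 Wild-type CHO-K1 cells, plated overnight, exposed 3hr at 37C to 15 concentrations (0.76% DMSO final). Lysed, then HTRF anti-pH2AX (S139) cryptate and anti-H2AX-d2 antibodies, 24 hr room temperature; 665/620 nm emission read.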

[3] = qHTS assay to identify small molecule agonists of H2AX - cell viability counter screen (AID 1224847; calls by dose curve; note: nearly all actives have a fitted effect of over 30% in size; note: potency is the fitted concentration of half-maximal effect)
Method in brief: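 CHO-K1 wt, 1000 cells/well, o/n 37C; cpds 15 conc, 3 h 37C, 0.76% DMSO; CellTiter-Glo, 30 min RT, luminescence.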

[4] = qHTS assay to identify small molecule antagonists of the estrogen related receptor (ERR) signaling pathway from Tox21 library (AID 1224848); note: nearly all actives have a fitted effect of over 50% in size; note: potency is the fitted concentration of half-maximal effect
Method in brief: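 Quantitative high-throughput format: ERR reporter cells (2,000/well) pre-incubated 6 h, treated 18 h at 37 C with compounds in DMSO alongside positive and negative controls, then read by ONE-Glo luminescence.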

[5] = qHTS RealTime-Glo MT Cell Viability Assay in HepG2 cells - 24 hour (AID 1224867); note: nearly all actives have a fitted effect of over 50% in size; note: potency is the fitted concentration of half-maximal effect
Method in brief: (§1)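 qHTS, HepG2, 600 cells/well, RealTime-Glo (NanoLuc + prosubstrate) added with cells; 5 h preincubation; DMSO compound addition; 37 C; luminescence at 0/8/16/24/32/40 h.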

[6] = A CellTox Green Cytotoxicity Assay to monitor cytotoxicity in HEK293 cells - 0 hour (AID 1224869); note: nearly all actives have a fitted effect of over 50% in size
Method in brief: (§2)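 Fluorescence from a DNA-binding dye excluded by viable cells was measured repeatedly in the same HEK293 wells (600 cells/well) during continuous compound exposure at 37 C. Each assay gives one read point: 0, 8, 16, 24, 32 or 40 h.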

[7] = qHTS RealTime-Glo MT Cell Viability Assay in HepG2 cells - 40 hour (AID 1224870); note: nearly all actives have a fitted effect of over 50% in size; note: potency is the fitted concentration of half-maximal effect
Method in brief: (§3)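 HepG2 cells (600/well) mixed with RealTime-Glo MT reagent, settled 5 h at 37 C/5% CO2 before compound addition. Nonlytic NanoLuc luminescence from viable-cell prosubstrate reduction read repeatedly during 40 h treatment at 37 C.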

[8] = A CellTox Green Cytotoxicity Assay to monitor cytotoxicity in HEK293 cells - 40 hour (AID 1224871); note: nearly all actives have a fitted effect of over 45% in size; note: potency is the fitted concentration of half-maximal effect
Method in brief: as §2

[9] = qHTS RealTime-Glo MT Cell Viability Assay in HEK293 cells - 16 hour (AID 1224872); note: nearly all actives have a fitted effect of over 50% in size; note: potency is the fitted concentration of half-maximal effect
Method in brief: (§4)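 Assay medium contained NanoLuc luciferase plus cell-permeant prosubstrate, added with HEK293 cells at 600 cells/well. After 5 h at 37 C/5% CO2 compounds were added; plates stayed at 37 C for 40 h with serial luminescence reads.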

[10] = qHTS RealTime-Glo MT Cell Viability Assay in HepG2 cells - 8 hour (AID 1224873); note: nearly all actives have a fitted effect of over 55% in size; note: potency is the fitted concentration of half-maximal effect
Method in brief: as §3

[11] = qHTS RealTime-Glo MT Cell Viability Assay in HEK293 cells - 40 hour (AID 1224874); conditions: RealTime-Glo luminescence; max response: active compounds read low; note: nearly all actives have a fitted effect of over 50% in size; note: potency is the fitted concentration of half-maximal effect
Method in brief: (§5)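 Luminescence, which tracks viable cell number through reduction of the prosubstrate to a NanoLuc substrate, was read over continuous 37 C culture. Cells (600/well) were premixed with reagent and rested 5 h before 23 nL of compound in DMSO was pinned.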

[12] = A CellTox Green Cytotoxicity Assay to monitor cytotoxicity in HEK293 cells - 24 hour (AID 1224875); note: nearly all actives have a fitted effect of over 45% in size; note: potency is the fitted concentration of half-maximal effect
Method in brief: as §2

[13] = qHTS RealTime-Glo MT Cell Viability Assay in HepG2 cells - 32 hour (AID 1224877); note: nearly all actives have a fitted effect of over 55% in size; note: potency is the fitted concentration of half-maximal effect
Method in brief: as §1

[14] = A CellTox Green Cytotoxicity Assay to monitor cytotoxicity in HepG2 cells - 24 hour (AID 1224878); note: nearly all actives have a fitted effect of over 45% in size; note: potency is the fitted concentration of half-maximal effect
Method in brief: (§6)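 Real-time cytotoxicity: fluorescence of a cell-impermeant cyanine dye binding DNA of dead HepG2 cells, measured repeatedly (0–40 h) during compound exposure at 37 C. Cells seeded 600/well with reagent, dosed after 5 h.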

[15] = A CellTox Green Cytotoxicity Assay to monitor cytotoxicity in HepG2 cells - 40 hour (AID 1224879); note: nearly all actives have a fitted effect of over 40% in size; note: potency is the fitted concentration of half-maximal effect
Method in brief: as §6

[16] = qHTS assay to identify small molecule agonists of the estrogen related receptor (ERR) signaling pathway from Tox21 library (AID 1224849; calls by dose curve; note: nearly all actives have a fitted effect of over 15% in size); conditions: ERR reporter cell line, ONE-Glo luciferase, 18 h; at 92.4 µM (top of the series) unless noted
Method in brief: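 Luminescent agonist read-out (One-Glo, 30-minute room-temperature incubation) following 18-hour compound treatment at 37 C of the ERR cell line, which had been plated 6 hours before dosing.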

[17] = qHTS RealTime-Glo MT Cell Viability Assay in HEK293 cells - 32 hour (AID 1224868); note: nearly all actives have a fitted effect of over 50% in size; note: potency is the fitted concentration of half-maximal effect
Method in brief: as §4

[18] = A CellTox Green Cytotoxicity Assay to monitor cytotoxicity in HepG2 cells - 16 hour (AID 1224876); note: nearly all actives have a fitted effect of over 45% in size; note: potency is the fitted concentration of half-maximal effect
Method in brief: as §6

[19] = qHTS RealTime-Glo MT Cell Viability Assay in HEK293 cells - 0 hour (AID 1224880); note: nearly all actives have a fitted effect of over 45% in size; note: potency is the fitted concentration of half-maximal effect
Method in brief: as §5
% is set by controls: 0 for no effect and ±100 for the full control effect.

CCC(C)(C)C(=O)OC1=C(c2ccc(Cl)cc2Cl)C(=O)OC12CCCCC2
active: Potency [1] 49 µM
inactive: Potency [2] | Potency [3] | Potency [4] | Potency [5] | Potency [6] | Potency [7] | Potency [8] | Potency [9] | Potency [10] | max response [11] -14% | Potency [12] | Potency [13] | Potency [14] | Potency [15]

C[C@]12CC[C@@H]3c4ccc(OC(=O)N(CCCl)CCCl)cc4CC[C@H]3[C@@H]1CC[C@@H]2O
inactive: Potency [1] | Potency [2] | Potency [3] | Potency [4] | activity change, positive = activation [16] -21.8% [at 42.5 µM] | Potency [5] | Potency [17] | Potency [6] | Potency [8] | Potency [9] | max response [11] -6.19% | Potency [12] | Potency [18] | Potency [13] | Potency [14] | Potency [15] | Potency [19]

O=[N+]([O-])c1cc(C(F)(F)F)c(Cl)c([N+](=O)[O-])c1Cl
active: Potency [1] 7.76 µM | Potency [2] 31.8 µM | Potency [4] 27.3 µM | Potency [5] 21.9 µM | Potency [7] 13.8 µM | Potency [8] 6.16 µM | Potency [9] 6.92 µM | Potency [10] 43.6 µM | Potency [11] 4.9 µM | Potency [12] 7.76 µM | Potency [18] 49 µM | Potency [13] 21.9 µM | Potency [14] 24.5 µM | Potency [15] 19.5 µM
inactive: activity change, positive = activation [16] -73.4% | Potency [6] | Potency [19]

CCCN(CCC)c1c([N+](=O)[O-])cc(S(N)(=O)=O)cc1[N+](=O)[O-]
active: Potency [1] 37 µM | Potency [2] 101 µM | Potency [3] 89.8 µM | Potency [4] 48.6 µM | Potency [5] 43.6 µM | Potency [17] 18.5 µM | Potency [7] 49 µM | Potency [8] 39.7 µM | Potency [9] 16.5 µM | Potency [10] 24.5 µM | Potency [11] 35.4 µM | Potency [12] 23.3 µM | Potency [18] 33.5 µM | Potency [13] 43.6 µM | Potency [14] 13.1 µM | Potency [15] 11 µM
inactive: activity change, positive = activation [16] -56.8% | Potency [6] | Potency [19]

O=c1ssc(Cl)c1Cl
active: Potency [1] 17.4 µM | Potency [3] 89.8 µM | Potency [5] 21.9 µM | Potency [17] 15.5 µM | Potency [7] 21.9 µM | Potency [8] 21.9 µM | Potency [9] 17.4 µM | Potency [10] 21.9 µM | Potency [11] 13.8 µM | Potency [12] 38.9 µM | Potency [18] 19.5 µM | Potency [13] 21.9 µM | Potency [14] 19.5 µM | Potency [15] 19.5 µM | Potency [19] 24.5 µM
inactive: Potency [2] | activity change, positive = activation [16] -17.9%

CCCCN(CCCC)C(=S)[S-].CCCCN(CCCC)C(=S)[S-].[Zn+2]
active: Potency [1] 15.5 µM | Potency [3] 80 µM | Potency [4] 12.2 µM | Potency [5] 34.7 µM | Potency [17] 11 µM | Potency [7] 24.5 µM | Potency [8] 15.5 µM | Potency [9] 12.3 µM | Potency [10] 21.9 µM | Potency [11] 11 µM | Potency [12] 21.9 µM | Potency [18] 48.9 µM | Potency [13] 24.5 µM | Potency [15] 24.5 µM
inactive: Potency [2] | activity change, positive = activation [16] -74.5% | Potency [6] | Potency [19]

CCOC(=O)C1(c2ccccc2)CCN(CCC(C#N)(c2ccccc2)c2ccccc2)CC1
inactive: Potency [1] | Potency [2] | Potency [3] | Potency [5] | Potency [17] | Potency [6] | Potency [7] | Potency [9] | Potency [12] | Potency [18] | Potency [13] | Potency [14] | Potency [15]

Oc1ccc(C2(c3ccc(O)cc3)CCCCC2)cc1
active: Potency [1] 52.1 µM | Potency [3] 95.4 µM | Potency [11] 46.4 µM
inactive: Potency [2] | Potency [5] | Potency [6] | Potency [10] | Potency [18] | Potency [13] | Potency [14] | Potency [19]

O=C(O)C1C2CCC(O2)C1C(=O)O (stereo unspecified)
active: Potency [2] 102 µM
inactive: Potency [1] | Potency [4] | activity change, positive = activation [16] 4.71% | Potency [5] | Potency [6] | Potency [8] | Potency [9] | Potency [10] | Potency [12] | Potency [18] | Potency [13] | Potency [14] | Potency [19]
